Most compounds without a hit are left out; they make up all but 2.1% or so of the library.
D2 antagonist = antagonizes the human D2 dopamine receptor | HEK293 TREx D2 cells, calcium flux, dopamine EC80 | inhibition, % at 10 µM | P14416 | AID 485344 | 2% of 340,000 active; in the data active = inhibition above about 30%; inactive = below that, where a call was filed; also: 0% is about no effect
Target sequence (P14416 whole entry, looked up): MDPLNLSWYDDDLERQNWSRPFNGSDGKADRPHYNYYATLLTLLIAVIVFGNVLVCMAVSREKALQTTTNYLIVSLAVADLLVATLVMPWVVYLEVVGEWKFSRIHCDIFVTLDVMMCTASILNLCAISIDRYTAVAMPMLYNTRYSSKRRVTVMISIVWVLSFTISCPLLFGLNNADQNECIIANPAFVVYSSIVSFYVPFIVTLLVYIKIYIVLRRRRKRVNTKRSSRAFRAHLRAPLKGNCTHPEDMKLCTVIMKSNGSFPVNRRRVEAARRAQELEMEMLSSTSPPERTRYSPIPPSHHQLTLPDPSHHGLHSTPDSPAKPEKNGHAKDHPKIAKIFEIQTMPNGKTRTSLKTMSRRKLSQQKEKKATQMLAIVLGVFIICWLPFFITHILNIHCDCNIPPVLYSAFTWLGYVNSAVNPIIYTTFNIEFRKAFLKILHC
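Antagonism is scored as inhibition of an EC80 dopamine-evoked calcium signal in a force-coupled, tetracycline-inducible HEK293 T-REx D2 line, with compound present 180 s before agonist.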
LDHA block = blocks human lactate dehydrogenase A; AID 1347041; purified LDHA, NADH/diaphorase-resazurin fluorescence; active compounds read low; activity change, % (values are at about 110 or 230 µM); 0.15% of 480,000 active; P00338; in the data active = activity change below about -30%;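 also: plate controls were DMSO wells for no effect and wells without enzyme for full effect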
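Remaining NADH was detected by diaphorase (0.133 mg/mL) converting 37 µM resazurin to fluorescent resorufin, read at 0 and 20 minutes. The preceding 5-minute room-temperature reaction used 2 nM LDHA, 0.2 mM sodium pyruvate and 0.06 mM NADH at pH 7.4.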
D2 ag-1 = D2 dopamine receptor (human) agonism; P14416; HEK293 T-REx D2 cells, calcium flux agonist mode; activation, % at 2 µM; 0.53% of 340,000 active; AID 485358;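 active = activation over 3 SD above normal in the single-dose calcium agonist read, cut at about 30% in these data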; also: 0% is about no effect
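HEK293 Trex D2 cells, tetracycline-induced, o/n 30 C 5% CO2; no-wash Ca dye, RT 30–90 min; 10-cycle baseline, 23 nl cpd added, kinetic Ca read 180 s; agonist hits = positive Ca response.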
D2 PAM-1 = potentiates the human D2 dopamine receptor allosterically | DiscoveRx D2 beta-arrestin cells, luminescence, 90 min; 100% = 57 uM dopamine signal | 0.23% of 360,000 active | potentiation, % (no concentration beside the values); in the data active = potentiation above about 50%
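PathHunter D2 cells, attached overnight at 37 deg C, received compound in DMSO plus dopamine at EC20 (50 nM final) for 90 min at 37 deg C. Beta-arrestin recruitment was read as luminescence after 1 h with detection reagent at ambient temperature.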
D2 ag-2 = activates the human D2 dopamine receptor | DiscoveRx PathHunter D2 beta-arrestin, luminescence, 90 min; 100% = 57 uM dopamine signal | 0.084% of 360,000 active | P14416 | activation, % (test concentration not listed); in the data active = activation above about 40%
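Agonist mode: compounds alone added to overnight-plated D2 PathHunter cells for 90 min at 37 C, with 57 uM final dopamine (EC100) defining full response. Beta-arrestin recruitment detected by chemiluminescent reagent, read after 1 h at ambient temperature.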
D2 PAM-2 = D2 dopamine receptor (human) potentiation | HEK293 T-REx D2, calcium flux, EC20 dopamine potentiation | 0.34% of 340,000 active | AID 485347 | P14416 | potentiation, % at 10 µM;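 active = potentiation over 3 SD above the plate norm, cut at about 30% in these data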; also: 0% is about no effect
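Primary screen. Calcium kinetics in induced HEK293 T-REx D2 cells: compound pre-addition 180 s, EC20 dopamine, 180 s more.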
An asterisk follows results filed as active; ? = inconclusive; · = not tested or not shown.

SMILES	D2 antagonist	LDHA block	D2 ag-1	D2 PAM-1	D2 ag-2	D2 PAM-2
O=c1c2c(nc3c(-c4ccccc4)c[nH]n13)CCCC2	3	4	-1	-28	-2	-12
O=C(O)c1ccccc1NC(=O)c1cc2ccccc2oc1=O	14	0	2	51*	-1	0
Cc1ccc(-c2nn(-c3ccccc3)cc2CNCc2ccccc2)cc1	51*	0	0	-21	2	-38
CCN1C(=O)C(Cc2ccccc2OC)c2ccccc21 (stereo not given)	·	0	·	·	·	·
COc1ccc(C2NN=C(c3c[nH]c4ccccc34)C2O)cc1 (stereo not given)	0	1	1	19	?	-6
Cc1cc(Cl)ccc1OCc1n[nH]c(=S)n1C	·	-4	·	·	·	·
CCCCCCN1C=CC(=C/C=C(\C#N)C(=O)OCC)C=C1	8	0	43*	-4	7	3
C=CCOc1ccccc1CN1CCC(C(=O)Nc2cccc(-c3ccn[nH]3)c2)CC1	92*	-2	1	-33	0	-4
Cc1ccc(-n2c(SCC(=O)NC(=O)NC(C)C)nnc2N2CCCCC2)cc1	·	1	·	·	·	·
CCN(CC(=O)NC)S(=O)(=O)c1ccc(Br)cc1	-1	-4	0	-5	-3	34*
Cc1noc(C)c1CSc1nc2ccccc2n1CCc1ccccc1	-13	-2	-1	-10	-2	35*
CC(=O)c1ccc(NC(=O)C[n+]2cccc(C)c2)cc1	37*	-3	0	-3	-2	8
CCOc1ccc(-c2c(C(=O)N/N=C(\C)c3cccs3)nnn2-c2nonc2N)cc1	-17	-1	4	-5	-9	74*
NS(=O)(=O)c1ccc(NN=C2CCCC2)c([N+](=O)[O-])c1	·	3	·	·	·	·
Cc1ccc(Cn2cc(S(=O)(=O)c3ccc(C(C)C)cc3)c(=O)c3cc4c(cc32)OCO4)cc1	36*	-1	0	5	-3	8
O=C(Nc1ccc(Cl)c(C(=O)NC2CCCCC2)c1)c1ccncc1	·	5	·	·	·	·
Cc1[nH]c(I)c(C)c1C=O	·	-4	·	·	·	·
O=C(CN1C(=O)NC(Cc2c[nH]c3ccccc23)C1=O)Nc1cccc(S(=O)(=O)N2CCCCCC2)c1 (stereo not given)	3	-3	-2	52*	4	10
CCc1nc2sc(C(C)=O)c(N)c2cc1C	·	17	·	·	·	·
COc1ccccc1NS(=O)(=O)c1cccc(C(=O)NC2CCN(Cc3ccccc3)CC2)c1	101*	-13	1	-15	-3	-24
Nc1nnc(SCC(=O)Nc2nccs2)s1	5	1	2	1	-3	-5
COc1ccc(Br)cc1S(=O)(=O)n1c([N+](=O)[O-])cnc1C	34*	-2	1	-9	-3	2
CCN1CCN(Cc2cc(=O)oc3ccc(O)cc23)CC1	·	10	·	·	·	·
O=Cc1c(C(=O)O)n(CC(=O)O)c2ccccc12	-14	-3	2	69*	13	2
COc1ccc(Cc2nc3ccc(C(=O)N4CCC[C@H]4CO)cc3o2)cc1	-8	-6	2	0	-1	-2
SMILES	D2 antagonist	LDHA block	D2 ag-1	D2 PAM-1	D2 ag-2	D2 PAM-2
CC(C)(C)c1ccc(S(=O)(=O)c2cnc(SCC(=O)Nc3ccc(F)c(Cl)c3)[nH]c2=O)cc1	·	-49*	-1	·	·	25
O=C(NC1CCN(Cc2ccccc2)CC1)C(NS(=O)(=O)c1cccc2nsnc12)c1ccccc1 (stereo not given)	35*	-2	-1	-11	0	-18
O=C(NCCc1ccccc1)c1cncc(Br)c1	·	9	·	·	·	·
CCCN1CNc2c(c(=O)[nH]c(=S)n2-c2ccccc2Cl)C1	3	-6	0	2	-4	68*
CCO[C@H]1OC(C(=O)O)=C[C@@H](c2csc3ccccc23)[C@@H]1CCCO	32*	-6	0	-3	0	11
COc1ccc(C2CC(=O)Nc3nc(N)sc32)cc1OC1CCCC1 (stereo not given)	·	94	·	·	·	·
CC(=O)c1cccc(NC(=O)c2ccc3c(=O)n(-c4cccc(Cl)c4)cnc3c2)c1	·	0	·	·	·	·
CCn1c(=O)c(C(C)=O)nc2ccccc21	33*	-1	0	-8	-4	-2
Cc1ccc(NC2=C/C(=N/S(=O)(=O)c3cccs3)c3ccccc3C2=O)cc1	-20	24	0	58*	14	4
COc1ccc(OCCN2C(=O)NC(C)(c3ccc(C)cc3)C2=O)cc1 (stereo not given)	17	-4	0	1	0	66*
CC(C)(C)C(=O)Nc1nc(-c2ccc3c(c2)OCO3)cs1	-3	2	-1	-18	-3	22
N#Cc1cccc(Cn2cnc3c(Cl)cc(Cl)cc3c2=O)c1	·	-3	·	·	·	·
CCC(C)Nc1nc(-c2ccc(NC(C)=O)cc2)cs1 (stereo not given)	·	7	·	·	·	·
Cc1cc(OCCN2CCOCC2)ccc1Cl	46*	-16	0	-7	5	-2
Cn1cccc1C(=O)OCC(=O)N1c2ccccc2NC(=O)C1(C)C	-1	1	2	-1	1	-2
CC(C)N1CCc2c(sc(NC(=O)c3ccc(S(=O)(=O)N(C)C4CCCCC4)cc3)c2C(N)=O)C1	·	-19	2	·	·	8
CN(C)c1ccc(N=Cc2c(O)ccc3ccccc23)cc1	·	67	·	·	·	·
COc1ccc(-c2nc(CS(=O)(=O)CC(=O)NCc3cccnc3)c(C)o2)cc1	·	2	·	·	·	·
Cc1cc(Nc2cccc([N+](=O)[O-])c2)n2c(nc3ccccc32)c1C#N	35*	-2	4	16	-1	8
NCC1CCN(CCc2ccc(F)cc2)CC1	·	7	·	·	·	·
CCOc1cccc(N2CCN(CCNC(=O)Nc3ccc(C)cc3)CC2)c1C	44*	-5	3	-2	-4	-19
CN(CC(=O)NC(N)=O)c1ccc(C(C)(C)C)cc1	·	3	·	·	·	·

Source: PubChem BioAssay (National Center for Advancing Translational Sciences (NCATS))
